Pol iota inh: blocks human DNA polymerase iota activity; Potency, µM (doses to about 115 µM), without a hit: top-dose activity, negative = inhibition, actives largely listed as inhibitors; Q9UNA4; Pol iota fluorescent replication assay, 10 min; 390,000 tested, 1% active; also: potency is read from the fitted curve at half-maximal effect
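Pol iota at 10 nM preincubated 15 min with compounds at room temperature; reaction started with fluorescent substrate, 50 nM final. Fluorescence read kinetically at 0 and 10 min; buffer-only wells as negative control.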
Pol eta inh-1: inhibitors of human DNA polymerase eta; Q9Y253; recombinant Pol eta, fluorescent DNA replication assay; Potency, µM (top dose mostly 114 µM), for the others: at the top dose activity change, negative = inhibition, usual class: inhibitors; 390,000 tested, 1.2% active; AID 588591; also: potency is read from the fitted curve at half-maximal effect; % is scaled to controls: 0 for no effect and ±100 for the full control effect
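Pol eta (10 nM) was preincubated with compounds for 15 min at room temperature, after which fluorescent replication substrate (50 nM final) was added to start the reaction. Fluorescence was read kinetically at 0 and 10 min.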
Pol kappa inh-1: blocks human DNA polymerase kappa activity; Q9UBT6; purified Pol kappa, fluorescent DNA synthesis assay, 10 min; Potency, µM (doses to about 107 µM), for inactives: at the highest dose activity, negative = inhibition, most hits filed as inhibitors; 400,000 tested, 0.53% active; AID 588579; also: potency is read from the fitted curve at half-maximal effect; % is scaled to controls: 0 for no effect and ±100 for the full control effect
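Enzyme at 10 nM met test compounds for 15 min at room temperature. Substrate addition (50 nM final) began the reaction, which was monitored by fluorescence at 0 and 10 min.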
POLB inh: inhibitors of human DNA polymerase beta | Pol beta primer extension/strand displacement, fluorescence kinetic | Potency, µM (titrated, usually from 114 µM), for the others: at the top dose activity change, negative = inhibition, usual class: inhibitors | 340,000 tested, 1.3% active | AID 485314; also: potency is read from the fitted curve at half-maximal effect; % is scaled to controls: 0 for no effect and ±100 for the full control effect
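10 nM enzyme + cpd, 15 min RT; start with substrate 50 nM final; read 0 min and after 10 min RT. Corrected, normalized data; 4-parameter Hill curve fit.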
FEN1 inhibitor: human FEN1 inhibition; 390,000 tested, 0.35% active; P39748; Recombinant FEN1 flap cleavage, fluorescence, 15 min; Potency, µM (series often up to 114 µM), for the others: at the top dose activity change, negative = inhibition, actives largely listed as inhibitors; also: potency is read from the fitted curve at half-maximal effect; % is scaled to controls: 0 for no effect and ±100 for the full control effect; nearly all actives have a fitted effect of over 65% in size
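Concentration–response screening of FEN1 (10 nM): 15 min compound preincubation at room temperature, reaction started with 50 nM substrate and read at 0 and 15 min. Corrected, normalized data were fitted by a four-parameter Hill equation.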
WRN helicase inh: blocks human WRN helicase; Potency, µM (top dose mostly 114 µM), for inactives: top-dose activity change, negative = inhibition, most hits filed as inhibitors; Q14191; AID 651768; WRN helicase unwinding, fluorescent forked duplex, kinetic; 360,000 tested, 0.46% active; also: potency is read from the fitted curve at half-maximal effect; % is scaled to controls: 0 for no effect and ±100 for the full control effect; nearly all actives have a fitted effect of over 55% in size
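Kinetic fluorescence helicase assay: unwinding of a quenched forked DNA duplex (100 nM final) with 2 mM ATP final raises red fluorescence (525/598 nm). Compounds sat 15 min at room temperature with 20 nM WRN beforehand.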
BAZ2B confirm: inhibits human BAZ2B bromodomain, hit validation; shares compounds with Pol kappa inh-1; Potency, µM, usual class: inhibitors; AlphaScreen BAZ2B / biotin-H3K14Ac peptide displacement; 25 tested, 100% active; calls by dose curve
AlphaScreen ctr: interferes with AlphaScreen signal in BAZ2B counterscreen; Potency, µM (series often up to 57.1 µM), inactives show at the highest dose activity change, negative = inhibition, most hits filed as inhibitors; AlphaScreen biotin-His6 peptide bead counterscreen, signal decrease; AID 588859; shares compounds with Pol kappa inh-1; 25 tested, under 10 active;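 active = clear concentration-dependent signal drop in the bead assay lacking the target, so a primary-screen artifact; inconclusive = weak, partial or single-dose response; inactive = no response, so a real primary hit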
TbPGK inh: blocks T. brucei phosphoglycerate kinase. shares compounds with Pol kappa inh-1. TbPGK coupled GAPDH assay, Kinase-Glo luminescence. Potency, µM (doses to about 57.5 µM), for inactives: at the highest dose activity change, negative = inhibition, hits mostly inhibitors. 500 tested, 79% active; also: potency is read from the fitted curve at half-maximal effect; % is scaled to controls: 0 for no effect and ±100 for the full control effect; nearly all actives have a fitted effect of over 65% in size
POLI cherry-pick: Inhibitors of human DNA polymerase iota, confirmation. Pol iota primer extension, TAMRA/BHQ fluorescence. shares compounds with Pol kappa inh-1. 1,500 tested, 77% active. AID 720496. Potency, µM, hits mostly inhibitors; also: potency is read from the fitted curve at half-maximal effect
Pol kappa inh-2: Pol kappa (human) inhibition, cherry-pick confirmation; shares compounds with Pol eta inh-1; purified Pol-kappa, fluorescent strand-displacement substrate; Potency, µM, hits mostly inhibitors; 920 tested, 76% active; AID 720501; also: potency is read from the fitted curve at half-maximal effect
Pol eta inh-2: confirmation of human DNA polymerase eta inhibitors | Potency, µM, hits mostly inhibitors | shares compounds with Pol eta inh-1 | AID 720502 | Pol eta primer extension, TAMRA/BHQ fluorescence, 10 min | 2,600 tested, 64% active; also: potency is read from the fitted curve at half-maximal effect
* hit, by the source's call; ? = inconclusive; nt = no result shown; [ ] = dose if it differs, or a comment. Rows were chosen to be rich in hits. Some 2.4% of all compounds tested hit in one or more screens of this group. Unless noted, calls follow the shape of the dose curve; as a rule, active = well fitted curve in the direction sought with a large enough effect; inconclusive = small, poorly fitted or top-dose-only effect, or another doubt; inactive = no such curve, though single readings can be large; an effect the other way counts as inactive or inconclusive.

SMILES | Pol iota inh | Pol eta inh-1 | Pol kappa inh-1 | POLB inh | FEN1 inhibitor | WRN helicase inh | POLI cherry-pick | Pol kappa inh-2 | Pol eta inh-2 | others
CCOC(OCC)P(=O)(O)CCCN | nt | nt | 2%[19.4 µM] | nt | nt | nt | nt | nt | nt
O=C1NC(=S)N(c2ccc(F)cc2)C(=O)/C1=C\c1ccoc1 | ? | 1µM* | 1µM* | 2.2µM* | 7.9µM* | ? | nt | nt | nt | TbPGK inh=0.23µM*
CC(C)(C)[C@]1(O)C[C@@H]2OC(=O)CC23C(=O)O[C@@H]2OC(=O)[C@H](O)C231 (some centres undefined) | nt | nt | -8%[60.1 µM] | nt | nt | nt | nt | nt | nt
O=C(O)Cc1ccc(-n2cccc2)cc1 | 13µM* | 3.5µM* | 45µM* | 4.5µM* | ? | 40µM* | 12* | nt | 7.6* | BAZ2B confirm=25*;AlphaScreen ctr=?
O=c1nc(/C=C/c2ccc(Cl)cc2Cl)cc(C(F)(F)F)[nH]1 | ? | 32µM* | -5% | -8% | -2% | 50µM* | nt | nt | ?
O=C1c2ccccc2C(=O)c2ccccc21 | nt | nt | 6%[60.1 µM] | nt | nt | nt | nt | nt | nt
O=c1[nH]c(=O)n(Cc2ccco2)c(O)c1/C=N/N1CCCCCC1 | 142% | -3% | -17% | 3% | -3% | -8% | nt | nt | nt
NC(=O)c1ccc(N=Cc2c(O)n(Cc3ccco3)c(=O)[nH]c2=O)cc1 | 11µM* | 22µM* | 50µM* | ? | 40µM* | 50µM* | 30* | 30* | 48* | TbPGK inh=9.2µM*
COC12C(COC(N)=O)C3=C(C(=O)C(C)=C(N)C3=O)N1CC1C2N1C (centres undefined) | ? | 50µM* | -35% | -19% | 11% | -13% | 38* | nt | nt
CCOC(=O)CCCc1sc(N)nc1-c1[nH]c(=O)[nH]c1C | ? | ? | ? | 1% | -9% | ? | nt | nt | nt | BAZ2B confirm=10*;AlphaScreen ctr=?
Cc1cc(/C=C2\C(=O)NC(=O)N(c3ccc(Cl)cc3)C2=O)c(C)n1-c1cccc(C(=O)O)c1 | 18µM* | 20µM* | -96% | ? | ? | ? | 60* | 17* | 6.7*
NC(CO)Cc1ccccc1 (centres undefined) | nt | nt | -7%[60.1 µM] | nt | nt | nt | nt | nt | nt
N#Cc1c(/N=C/c2c(O)n(Cc3ccco3)c(=O)[nH]c2=O)sc2c1CCCC2 | 10µM* | 14µM* | 22µM* | 32µM* | ? | 56µM* | nt | nt | nt
Nc1nc(NCc2ccc(F)cc2)c2[nH]cnc2n1 | 56% | nt | 12% | nt | -9% | nt | nt | nt | nt
O=C(O)c1ccccc1SSc1ccccc1C(=O)O | ? | -8% | -11% | ? | -4% | -14% | nt | nt | nt
O=C1NC(=S)N(c2ccc(Cl)cc2)C(=O)/C1=C/N1CCN(C(=O)c2ccco2)CC1 | ? | -13% | -4% | -2% | 3% | -30% | nt | nt | nt
COC(=O)COc1ccc(C[C@@H](C)NC[C@H](O)c2cccc(Cl)c2)cc1 | nt | nt | 9%[60.1 µM] | nt | nt | nt | nt | nt | nt
CC(C)(O)C1O[C@H]2CC[C@@]3(C)[C@@](O)(CC[C@H]4Cc5c([nH]c6ccccc56)[C@@]43C)C2=CC1=O (some centres undefined) | nt | nt | -1%[19.4 µM] | nt | nt | nt | nt | nt | nt
CN1CC[C@@]2(C)c3cc(O)ccc3N(C)[C@@H]12 | 10µM* | ? | -4% | nt | ? | 39% | 60* | nt | ?
COc1ccc(N2C(=O)/C(=C/C=C/c3ccccc3[N+](=O)[O-])C(=O)NC2=S)cc1 | 16µM* | 22µM* | ? | 20µM* | ? | 25µM* | nt | nt | ?
C=C(C)C(=O)Nc1cccc(C2=NOC3(C2)C[C@H](C(N)=O)N(C(=O)COc2ccc(Cl)cc2)C3)c1 (some centres undefined) | 45µM* | 7.9µM* | 18µM* | 4.5µM* | -20% | ? | 17* | nt | 8.5* | BAZ2B confirm=5.6*;AlphaScreen ctr=-18%
Cc1ccc(/C=C2\C(=O)NC(=O)N(Cc3ccccc3Cl)C2=O)o1 | 25µM* | 79µM* | ? | ? | ? | ? | nt | nt | nt
OC[C@@H]1CCCN2CCCC[C@@H]12 | nt | nt | -10%[19.4 µM] | nt | nt | nt | nt | nt | nt
O=c1[nH]c(=O)n([C@H]2C[C@H](O)[C@@H](CO)O2)cc1/C=C/Br | ? | -2%[57.1 µM] | -1%[19.4 µM] | 12%[57.1 µM] | nt | nt | nt | nt | nt
O=C1NC(=O)C(=Cc2ccco2)C(=O)N1 | ? | 8.9µM* | 40µM* | nt | ? | ? | 67* | 21* | 30* | TbPGK inh=3.7µM*
C=C1C(=O)O[C@@H]2C[C@@H](C)[C@@H]3C=CC(=O)[C@@]3(C)[C@@H](OC(=O)CC(=O)O[C@H]3[C@@H]4C(=C)C(=O)O[C@@H]4C[C@@H](C)[C@@H]4C=CC(=O)[C@]43C)[C@H]12 | 4.5µM* | 7.9µM* | 35µM* | 20µM* | ? | 45µM* | 19* | nt | 17*
